Source: ChEMBL document CHEMBL3988442, “University of Dundee, Small-Polar-MMV Screening Library” (2021)
For some assays here: Potency and affinity values are given separately.

Assays:
Parameters in all cases: scale not given: direction of the effect not stated beside the values
[1] = biological target: Protein translocase subunit SecA (Escherichia coli (strain K12)) (UniProt P10408); assay: Assay to Identify E. coli SecA ATPase Inhibitors; assay type: functional; details: 30 µM
[2] = biological target: T1, Ubiquitin-activating enzyme e1, putative (Leishmania donovani (strain BPK282A1)) (UniProt E9BSI1); assay: Leishmania donovani Ubiquitin Activating Enzyme (LdE1); assay type: functional; details: 30 µM
T1 sequence (whole entry): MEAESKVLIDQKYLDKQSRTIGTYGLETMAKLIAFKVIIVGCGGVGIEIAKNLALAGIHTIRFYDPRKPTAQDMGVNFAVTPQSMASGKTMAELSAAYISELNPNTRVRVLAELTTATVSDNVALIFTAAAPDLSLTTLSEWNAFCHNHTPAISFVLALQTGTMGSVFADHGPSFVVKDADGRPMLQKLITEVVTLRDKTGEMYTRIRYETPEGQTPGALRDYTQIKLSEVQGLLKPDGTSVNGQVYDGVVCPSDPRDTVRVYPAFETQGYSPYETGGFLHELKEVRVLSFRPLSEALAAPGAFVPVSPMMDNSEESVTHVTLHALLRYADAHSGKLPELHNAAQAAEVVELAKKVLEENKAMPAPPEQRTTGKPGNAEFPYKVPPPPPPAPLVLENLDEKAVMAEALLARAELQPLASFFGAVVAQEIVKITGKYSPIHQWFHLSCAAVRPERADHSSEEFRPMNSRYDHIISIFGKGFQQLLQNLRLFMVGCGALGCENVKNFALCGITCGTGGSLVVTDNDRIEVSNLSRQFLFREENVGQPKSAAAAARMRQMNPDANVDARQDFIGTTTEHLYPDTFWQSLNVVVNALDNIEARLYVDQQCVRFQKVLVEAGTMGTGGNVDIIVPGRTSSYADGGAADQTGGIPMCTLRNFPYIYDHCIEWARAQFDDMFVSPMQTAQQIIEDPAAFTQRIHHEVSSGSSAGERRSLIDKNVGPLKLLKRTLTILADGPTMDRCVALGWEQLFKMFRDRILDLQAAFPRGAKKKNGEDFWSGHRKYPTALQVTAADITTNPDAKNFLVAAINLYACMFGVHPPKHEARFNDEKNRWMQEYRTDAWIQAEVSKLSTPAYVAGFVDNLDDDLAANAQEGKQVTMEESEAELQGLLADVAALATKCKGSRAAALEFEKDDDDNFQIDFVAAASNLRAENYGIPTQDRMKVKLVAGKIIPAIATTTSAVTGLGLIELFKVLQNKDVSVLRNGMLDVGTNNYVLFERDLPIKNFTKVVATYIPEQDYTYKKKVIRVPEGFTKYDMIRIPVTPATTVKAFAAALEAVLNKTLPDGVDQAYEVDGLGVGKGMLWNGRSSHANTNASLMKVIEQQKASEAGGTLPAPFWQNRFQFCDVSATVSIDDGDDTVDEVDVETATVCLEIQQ

[3] = biological target: Sialic acid-binding Ig-like lectin 9 (Homo sapiens) (UniProt Q9Y336); assay: Hs-Siglec9 ALPHAscreen SOP 20170721; details: 10 µM
Chain of Sialic acid-binding Ig-like lectin 9 (Homo sapiens) (Q9Y336 whole entry): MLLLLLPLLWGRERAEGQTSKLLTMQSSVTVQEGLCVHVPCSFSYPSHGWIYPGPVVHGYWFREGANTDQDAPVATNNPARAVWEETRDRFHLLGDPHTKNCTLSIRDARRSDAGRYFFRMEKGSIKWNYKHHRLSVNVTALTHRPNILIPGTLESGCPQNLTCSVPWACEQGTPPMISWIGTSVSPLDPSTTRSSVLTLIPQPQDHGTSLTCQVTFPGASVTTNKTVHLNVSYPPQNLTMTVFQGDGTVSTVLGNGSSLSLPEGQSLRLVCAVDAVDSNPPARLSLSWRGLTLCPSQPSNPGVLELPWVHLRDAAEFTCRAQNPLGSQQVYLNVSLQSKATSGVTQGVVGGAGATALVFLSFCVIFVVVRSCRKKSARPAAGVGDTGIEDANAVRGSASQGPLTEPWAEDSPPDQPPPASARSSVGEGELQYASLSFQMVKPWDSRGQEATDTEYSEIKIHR

Trypanosoma cruzi = assay: Trypanosoma cruzi phosphomannomutase and mannose-1-phosphate guanylyltransferase assay; assay type: functional; details: 10 µM
[4] = biological target: T2, Arginase-2, mitochondrial (Homo sapiens) (UniProt P78540); assay: in vitro enzyme assay to detect the production of urea directly proportional to the activity of Arginase II; assay type: functional; details: 33.3 µM; note: in the data most compounds retested in dose-response had high values
T2 sequence (whole entry): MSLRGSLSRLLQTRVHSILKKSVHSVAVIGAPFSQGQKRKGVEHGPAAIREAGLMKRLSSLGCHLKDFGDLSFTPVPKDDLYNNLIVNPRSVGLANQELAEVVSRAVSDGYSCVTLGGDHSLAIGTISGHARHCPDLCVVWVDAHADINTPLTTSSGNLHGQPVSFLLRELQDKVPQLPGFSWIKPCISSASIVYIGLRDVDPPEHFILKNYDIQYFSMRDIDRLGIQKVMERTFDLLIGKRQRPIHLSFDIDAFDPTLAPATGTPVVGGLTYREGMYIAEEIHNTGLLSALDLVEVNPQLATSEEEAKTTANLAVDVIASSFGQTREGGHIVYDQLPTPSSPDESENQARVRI

[5] = biological target: T3, Proteasome subunit beta (Trypanosoma cruzi) (UniProt O96673); assay: Trypanosoma cruzi proteasome chymotrypsin-like activity (TcProtChymo) assay.; note: in the data most compounds retested in dose-response had high values; assay type: functional; details: 9.37 µM
T3 sequence (whole entry): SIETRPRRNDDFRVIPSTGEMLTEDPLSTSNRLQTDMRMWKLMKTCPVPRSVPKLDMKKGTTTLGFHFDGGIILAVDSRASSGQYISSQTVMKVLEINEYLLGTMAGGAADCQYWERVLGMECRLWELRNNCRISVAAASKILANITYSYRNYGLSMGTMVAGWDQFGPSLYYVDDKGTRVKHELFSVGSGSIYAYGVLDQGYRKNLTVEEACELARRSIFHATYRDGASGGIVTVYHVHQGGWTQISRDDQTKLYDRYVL

Homo sapiens = organism: Homo sapiens; assay: To identify inhibition of the IFN signalling (Jak-Stat) pathway via expression of an eGFP reporter gene under the control of an IFN-stimulated response element (ISRE) containing MxA promoter.; assay type: functional; details: 30 µM
[6] = biological target: T4, Tyrosyl-tRNA synthetase, putative (Trypanosoma cruzi (strain CL Brener)) (UniProt Q4DSP6); assay: Trypanosoma cruzi tyrosyl tRNA synthetase (TcYRS) _High Tyrosine SOP; assay type: functional; details: 30 µM; note: in the data most compounds retested in dose-response had high values
T4 sequence (whole entry): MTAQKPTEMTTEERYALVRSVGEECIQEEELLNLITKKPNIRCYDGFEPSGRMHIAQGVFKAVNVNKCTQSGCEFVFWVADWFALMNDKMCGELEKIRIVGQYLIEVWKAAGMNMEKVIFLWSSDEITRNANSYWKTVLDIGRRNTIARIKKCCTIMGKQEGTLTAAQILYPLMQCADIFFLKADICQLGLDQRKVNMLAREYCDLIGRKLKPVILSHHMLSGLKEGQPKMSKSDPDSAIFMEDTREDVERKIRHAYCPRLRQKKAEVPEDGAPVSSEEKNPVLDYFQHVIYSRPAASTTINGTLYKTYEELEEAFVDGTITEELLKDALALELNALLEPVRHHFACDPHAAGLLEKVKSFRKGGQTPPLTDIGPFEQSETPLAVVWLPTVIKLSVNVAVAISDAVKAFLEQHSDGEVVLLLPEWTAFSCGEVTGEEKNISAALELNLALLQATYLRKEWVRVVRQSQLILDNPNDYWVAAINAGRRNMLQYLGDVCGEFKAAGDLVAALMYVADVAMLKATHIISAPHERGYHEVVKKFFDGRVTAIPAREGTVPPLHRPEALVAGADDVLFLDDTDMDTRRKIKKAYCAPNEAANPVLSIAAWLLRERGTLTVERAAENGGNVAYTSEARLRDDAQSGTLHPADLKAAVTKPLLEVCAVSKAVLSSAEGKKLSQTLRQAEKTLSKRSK

[7] = biological target: T4, Tyrosyl-tRNA synthetase, putative (Trypanosoma cruzi (strain CL Brener)); assay: Trypanosoma cruzi tyrosyl tRNA synthetase (TcYRS) SOP; assay type: functional; details: 30 µM
[8] = biological target: Chromo domain-containing protein 1 (Saccharomyces cerevisiae (strain ATCC 204508 / S288c) (Baker's yeast)) (UniProt P32657); assay: ScCHD-1 Enzyme Inhibition Assay; assay type: functional; details: 30 µM; note: in the data most compounds retested in dose-response had high values
Chain of Chromo domain-containing protein 1 (Saccharomyces cerevisiae (strain ATCC 204508 / S288c) (Baker's yeast)) (P32657 whole entry, the tested form may be a part): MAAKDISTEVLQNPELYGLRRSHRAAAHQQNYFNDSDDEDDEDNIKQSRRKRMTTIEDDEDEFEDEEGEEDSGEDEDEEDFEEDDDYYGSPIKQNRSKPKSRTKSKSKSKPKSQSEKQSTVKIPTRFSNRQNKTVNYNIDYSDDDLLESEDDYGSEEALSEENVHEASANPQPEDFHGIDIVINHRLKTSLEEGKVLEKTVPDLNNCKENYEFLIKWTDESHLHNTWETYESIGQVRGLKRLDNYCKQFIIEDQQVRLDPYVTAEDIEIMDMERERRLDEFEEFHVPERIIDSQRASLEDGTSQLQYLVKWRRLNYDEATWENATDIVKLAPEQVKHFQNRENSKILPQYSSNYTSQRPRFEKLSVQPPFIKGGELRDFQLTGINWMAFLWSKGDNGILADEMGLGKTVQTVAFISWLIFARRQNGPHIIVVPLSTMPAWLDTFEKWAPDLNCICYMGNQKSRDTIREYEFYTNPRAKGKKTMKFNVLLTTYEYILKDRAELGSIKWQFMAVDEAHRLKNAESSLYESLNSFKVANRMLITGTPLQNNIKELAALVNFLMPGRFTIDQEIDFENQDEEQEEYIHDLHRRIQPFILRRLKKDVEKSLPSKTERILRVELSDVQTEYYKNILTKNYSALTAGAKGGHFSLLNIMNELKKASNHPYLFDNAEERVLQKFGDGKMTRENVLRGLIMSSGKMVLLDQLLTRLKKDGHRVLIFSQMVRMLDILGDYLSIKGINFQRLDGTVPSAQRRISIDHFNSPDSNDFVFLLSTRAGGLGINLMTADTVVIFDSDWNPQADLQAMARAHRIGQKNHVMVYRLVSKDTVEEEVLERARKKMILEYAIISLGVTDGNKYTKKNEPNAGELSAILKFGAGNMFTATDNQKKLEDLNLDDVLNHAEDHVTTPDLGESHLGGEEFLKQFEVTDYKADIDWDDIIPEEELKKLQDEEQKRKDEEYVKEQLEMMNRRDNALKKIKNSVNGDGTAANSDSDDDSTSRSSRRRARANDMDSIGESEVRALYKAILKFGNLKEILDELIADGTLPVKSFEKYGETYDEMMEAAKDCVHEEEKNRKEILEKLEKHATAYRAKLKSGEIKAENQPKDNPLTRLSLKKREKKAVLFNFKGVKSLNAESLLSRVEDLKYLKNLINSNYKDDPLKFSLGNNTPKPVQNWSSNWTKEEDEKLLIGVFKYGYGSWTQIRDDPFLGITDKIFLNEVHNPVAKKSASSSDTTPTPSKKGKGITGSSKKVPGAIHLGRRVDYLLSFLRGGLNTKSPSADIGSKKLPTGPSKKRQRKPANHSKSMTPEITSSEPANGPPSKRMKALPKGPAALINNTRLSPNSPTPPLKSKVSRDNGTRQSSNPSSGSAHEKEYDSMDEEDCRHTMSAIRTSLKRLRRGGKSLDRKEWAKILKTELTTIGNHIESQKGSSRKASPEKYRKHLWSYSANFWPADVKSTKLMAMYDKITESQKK

Chain of Protein translocase subunit SecA (Escherichia coli (strain K12)) (P10408 whole entry): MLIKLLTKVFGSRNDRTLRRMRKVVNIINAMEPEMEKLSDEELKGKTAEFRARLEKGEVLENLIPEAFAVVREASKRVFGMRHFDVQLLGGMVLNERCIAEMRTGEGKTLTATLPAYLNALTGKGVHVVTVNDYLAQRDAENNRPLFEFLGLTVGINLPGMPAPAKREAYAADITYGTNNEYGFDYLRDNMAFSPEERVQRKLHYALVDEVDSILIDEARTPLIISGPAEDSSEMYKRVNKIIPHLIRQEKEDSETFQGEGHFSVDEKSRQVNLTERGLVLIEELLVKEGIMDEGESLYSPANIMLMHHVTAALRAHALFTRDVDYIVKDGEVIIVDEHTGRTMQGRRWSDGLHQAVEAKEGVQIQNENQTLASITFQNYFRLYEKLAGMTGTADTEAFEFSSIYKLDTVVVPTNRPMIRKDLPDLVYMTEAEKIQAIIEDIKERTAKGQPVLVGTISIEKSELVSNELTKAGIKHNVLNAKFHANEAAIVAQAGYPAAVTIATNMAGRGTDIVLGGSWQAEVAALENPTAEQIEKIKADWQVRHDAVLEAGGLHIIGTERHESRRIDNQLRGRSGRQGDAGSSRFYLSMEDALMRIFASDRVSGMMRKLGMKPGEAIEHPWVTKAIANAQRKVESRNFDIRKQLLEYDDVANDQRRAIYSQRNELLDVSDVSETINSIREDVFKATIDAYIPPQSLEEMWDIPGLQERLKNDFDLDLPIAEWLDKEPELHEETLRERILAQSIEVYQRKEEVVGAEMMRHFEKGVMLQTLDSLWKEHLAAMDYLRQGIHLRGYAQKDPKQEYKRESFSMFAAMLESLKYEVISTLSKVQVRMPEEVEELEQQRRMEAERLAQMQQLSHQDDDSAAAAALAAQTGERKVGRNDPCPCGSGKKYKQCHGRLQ

| Structure (SMILES) | Percent Effect [1] | Percent Effect [2] | Percent Effect [3] | Percent Effect (Trypanosoma cruzi) | Percent Effect [4] | Percent Effect [5] | Percent Effect (Homo sapiens) | Percent Effect [6] | Percent Effect [7] | Percent Effect [8] |
| --- | --- | --- | --- | --- | --- | --- | --- | --- | --- | --- |
| O=C(NCC1CC1)C1CCC2(CCN(C(=O)c3ccccn3)CC2)O1 (stereo not given) | -3.07% | 1.3% | -0.0517% | -2.44% | 2.74% | -2.66% | 9.93% | -4.83% | -10% | -4.71% |
| COc1c(C2CCCN2C(=O)c2c[nH]c3ncccc23)c(C)nn1C (stereo not given) | -5.03% | 7.79% | 8.63% | -5.41% | 2.25% | 7.02% | 1.49% | 5.88% | 7.06% | -7.9% |
| CC(C)(C)c1cn2nc(N3CCOC(Cn4cncn4)C3)sc2n1 (stereo not given) | -1.88% | 23.1% | -8.45% | 7.79% | -2.46% | 12.4% | 13.8% | 3.35% | 22.9% | -5.11% |
| Cc1cccn2cc(CC(=O)N3CCCC(n4cncn4)C3)nc12 (stereo not given) | -0.27% | 17.9% | -8.4% | 6.1% | 5.74% | 15.6% | 17.2% | 3.35% | 22.9% | -6% |
| O=C(NCc1cc[nH]n1)NCC(O)COc1cccc(F)c1 (stereo not given) | -1.6% | 10.7% | -6.96% | -7.03% | -7.98% | 8.74% | 12.9% | -2.63% | 0% | -6.87% |
| COc1ncc(CN2CC[C@@](C)(O)[C@H](Oc3cccc(F)c3)C2)cn1 | -2.75% | 9.33% | -0.132% | -2.76% | -1.33% | 6.73% | 8.72% | 4.23% | 10% | -23.1% |
| CNc1cncc(C2CCCN2C(=O)c2ccc3oc(C)cc3c2)n1 (stereo not given) | -2.25% | 12% | -1.38% | 3.35% | -1.33% | 16.6% | -2.62% | 3.17% | 7.5% | -26.1% |
| CCOC1COC2(CCN(Cc3ccc4c(c3)OCO4)CC2)C1 (stereo not given) | -2.81% | 19.5% | 5.28% | -1.13% | 3.65% | 5.06% | 17.9% | 8.7% | 12.5% | -4.64% |
| O=C1CCCN1Cc1nnc2n1CCN(Cc1ccoc1)CC2 | -6.7% | 9.09% | -2.11% | -3.94% | 1.83% | 0.601% | 26.1% | -1.93% | -2.5% | -3.88% |
| COc1cccc(S(=O)(=O)N2CCC(O)(CN(C)C)C2)c1 (stereo not given) | -2.81% | 4% | -1.76% | -3.35% | 4.42% | 9.2% | -4% | 1.06% | 7.5% | -23.8% |
| CN1[C@H](CN2CCCC2)C[C@@H]2CN(C(=O)Cc3cccs3)CC[C@@H]21 | -2.98% | 16.9% | -1.33% | -3.56% | 0% | 5.75% | 2.07% | 7.73% | 2.5% | -11.2% |
| Cn1nc2c(cc1=O)CN(Cc1nnc(-c3ccc(F)cc3)o1)CC2 | -0.335% | 7.69% | -9.64% | -6.48% | 7.79% | 6.23% | 30.1% | 0.478% | 6.02% | -4.76% |
| O=C(c1cc(C2CC2)on1)N1CCCC(n2cncn2)C1 (stereo not given) | -3.26% | 15.4% | -20% | 9.48% | -0.82% | 20.7% | 15.6% | 4.31% | 22.9% | 30.2% |
| Cn1ccc(CN2CCCC2c2ccc3c(c2)OCCCO3)cc1=O (stereo not given) | -1.37% | 7.69% | -4.76% | 1.78% | 6.56% | 18.2% | 22% | 9.09% | 20.5% | -1.67% |
| Cc1ncsc1C(=O)N(Cc1cccnc1)C1CC1 | -0.351% | 2.56% | 10% | 5.92% | 4.1% | -1.45% | 16.3% | 1.44% | 8.43% | -2.14% |
| Cc1[nH]ncc1C(=O)N1CCN(CC(O)C(C)(C)C)CC1 (stereo not given) | -2.19% | 17.9% | -6.77% | 7.23% | -2.46% | 8.79% | -1.39% | 6.22% | 20.5% | -6.95% |
| CC(C)c1cc(N2CCC(CCC(=O)NC3CC3)CC2)n2nccc2n1 | -2.45% | 5.41% | 2.79% | -0.097% | 2.45% | 9.76% | 7.29% | 4.79% | 12.2% | -3.08% |
| Cc1nc(C)n(CC2CCCN2Cc2cn3ccsc3n2)n1 (stereo not given) | 1.01% | 12.8% | -7.58% | -2.72% | -1.23% | 19% | 27.5% | 3.35% | 13.2% | -5.22% |
| CN(Cc1nnc(-c2ccco2)o1)C1CCCN(c2cccnn2)C1 (stereo not given) | 2.65% | 10.3% | -14.4% | -2.91% | -0.82% | 28.4% | 30.2% | 3.35% | 8.43% | 1.33% |
| CN(C)[C@@H]1CN(Cc2ccco2)C[C@@H]2CCCO[C@@H]21 | -2.22% | 6.49% | -4.86% | -5.16% | -1.22% | 9.27% | 3.2% | -0.526% | 7.69% | -3.13% |
| O=C(CN1CCCC(Cn2cncn2)C1)NCCOc1ccccc1 (stereo not given) | 3.17% | -2.67% | 2.29% | -1.41% | 5.32% | 4.67% | 6.94% | 0.526% | 0% | -6.78% |
| COc1cc(S(=O)(=O)N2CCCc3ccccc32)cc(C(=O)O)c1OC | -5.67% | 0% | 10.6% | -0.201% | -3.99% | 7.38% | 9.13% | 0.526% | 7.69% | -5.31% |
| Cc1nc[nH]c1CN1CCN(C(=O)CCC(F)(F)F)[C@H]2CS(=O)(=O)C[C@H]21 | -7.21% | 2.7% | 12% | 7.66% | 14.3% | 15.1% | 11.2% | 7.98% | 12.2% | -1.8% |
